The values below come from PubChem BioAssay (NCATS).

Inconclusive results are not listed. Unmarked numbers belong to inactive results. The source made the active and inactive calls. Calls follow the shape of the dose curve; as a rule, active = well fitted curve in the direction sought with a large enough effect; inconclusive = small, poorly fitted or top-dose-only effect, or another doubt; inactive = no such curve, though single readings can be large; an effect the other way counts as inactive or inconclusive.

The nature of test [1]: P-glycoprotein substrates identified in KB-3-1 adenocarcinoma cell line, qHTS therapeutic library screen (AID 1346986). Also: nearly all actives have a fitted effect of over 60% in size.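 Also: potency is for cytotoxicity meaning loss of cell viability.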 The gist of the method:
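Cells seeded 500/well in DMEM/10% FCS; compounds pinned in dose-response; 72 h incubation; CellTiter-Glo added, 5 min, luminescence. KB-8-5-11 run ±tariquidar to test reversal of P-gp resistance.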

The nature of test [2]: P-glycoprotein substrates identified in KB-8-5-11 adenocarcinoma cell line, qHTS therapeutic library screen (AID 1346987). Also: nearly all actives have a fitted effect of over 65% in size. As to activity change, negative = cytotoxicity: series mostly up to about 44 µM; % is scaled to controls: 0 for no effect and ±100 for the full control effect. Summed up:
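KB-8-5-11, a colchicine-selected P-gp-overexpressing KB-3-1 subline, was grown without colchicine for the assay. Cells were seeded at 500 cells/well, dosed in concentration-response and incubated 72 h at 37 degree C, 5% CO2. Viability was read by CellTiter-Glo luminescence.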
On the technique in general: In qHTS, concentration-response curves come from the screen itself.
Potency is read from the fitted curve at half-maximal effect.

Consider `CC1=CC2C(CC1OC1OC(CO)C(O)C(O)C1O)C(C)CC(=O)C2C(C)C` (stereo not given), for which the Potency entry in test [1] and in test [2] was “inactive” throughout.
In the case of `NC(=O)c1csc(C2OC(CO)C(O)C2O)n1` (stereo not given), the Potency result in test [1] and in test [2] was “inactive” in each case.
`Cc1cc(Cl)ccc1COc1ccnn1-c1cc(C(=O)O)ccn1`: the Potency result in test [1] and in test [2] was “inactive” in each case.
Take `CN[C@@H]1[C@H](O[C@H]2[C@H](O[C@@H]3[C@@H](O)[C@H](O)[C@@H](N=C(N)N)[C@H](O)[C@H]3N=C(N)N)O[C@@H](C)[C@]2(O)C=O)O[C@@H](CO)[C@H](O)[C@H]1O`: the Potency result in test [1] and in test [2] was “inactive” each time.
With `CC12CCC3c4ccc(O)cc4CCC3C1CC(OC1OC(C(=O)O)C(O)C(O)C1O)C2O` (stereo not given), the Potency entry in test [1] and in test [2] was “inactive” throughout.
`C[C@@H]1N[C@H]2N(C1=O)c1ccccc1[C@@]2(O)C[C@@H]1C(=O)N[C@@H](C)c2nc3ccccc3c(=O)n21`: the Potency result in test [1] and in test [2] was “inactive” throughout.
As for `C[C@@H]1O[C@@H](O[C@H]2[C@@H](OC(=O)[C@]34CCC(C)(C)CC3C3=CCC5[C@@]6(C)C[C@H](O)[C@H](O[C@@H]7O[C@H](C(=O)O)[C@@H](O)[C@H](O)[C@H]7O)[C@@](C)(C(=O)O)C6CC[C@@]5(C)[C@]3(C)CC4)OC[C@H](O)[C@@H]2O)[C@H](O)[C@H](O)[C@H]1O[C@@H]1OC[C@@H](O)[C@H](O)[C@H]1O` (stereo not given in full), the outcome in test [1] was “inactive [at 9.29 µM]”. Moreover, the activity change, negative = cytotoxicity in test [2] is 1.24% [at 9.29 µM].
Regarding `Cc1ccc(C(=O)Nc2noc3ccccc23)cc1`, the Potency result in test [1] and in test [2] was “inactive” each time.
In the case of `CC(C)C1=CC2C(CC[C@]2(C)O)[C@](C)(O)CC1` (stereo not given in full), the Potency entry in test [1] and in test [2] was “inactive” throughout.
On to `CC(=O)O[C@]1(C(C)=O)CC[C@H]2[C@@H]3C[C@H](C)C4=CC(=O)C=C[C@]4(C)[C@@]3(F)[C@@H](O)C[C@@]21C`, for which the Potency entry in test [1] and in test [2] was “inactive” in each case.
For `CCn1c(=O)c(-c2ccn[nH]2)cc2c(C)nc(N)nc21`, the figures for the Potency in test [1] and in test [2] were 3.66 µM (active) and 2.91 µM (active), respectively.
In the same order, the values of `CC(=O)c1c(O)cc(O[C@@H]2O[C@H](CO)[C@@H](O)[C@H](O)[C@H]2O)cc1O` are “inactive” and “inactive”.
Turning to `N#C[C@@H]1CCCN1C(=O)CNC12CC3CC(CC(O)(C3)C1)C2`, the Potency result in test [1] and in test [2] was “inactive” each time.
In the case of `CC1=C2C[C@H]3O[C@@]3(C)CCC3O[C@@]3(C)C[C@@]2(O)OC1=O` (stereo not given in full), the Potency entry in test [1] and in test [2] was “inactive” each time.
As to `COc1cc2ncnc(Nc3cccc(O)c3)c2cc1OC`, the Potency result in test [1] and in test [2] was “inactive” each time.
`C[C@@H]1O[C@@H](O[C@H]2[C@H](O[C@H]3[C@H](O)[C@@H](C(=O)O)O[C@@H](O[C@H]4CC[C@@]5(C)C(CC[C@]6(C)C5CC[C@]57OC[C@@]8(CCC(C)(C)CC85)[C@H](O)C[C@]76C)C4(C)C)[C@@H]3O[C@@H]3O[C@H](CO)[C@@H](O[C@@H]4OC[C@@H](O)[C@H](O)[C@H]4O)[C@H](O)[C@H]3O)O[C@H](CO)[C@H](O)[C@@H]2O)[C@H](O)[C@H](O)[C@H]1O` (stereo not given in full): in test [1], the outcome is “inactive [at 9.29 µM]”. The activity change, negative = cytotoxicity in test [2] was 2.43% [at 9.29 µM].
Take `CC1(C)CC[C@]2(C(=O)O[C@@H]3O[C@H](CO)[C@@H](O)[C@H](O)[C@H]3O)CC[C@]3(C)C(=CCC4[C@@]5(C)C[C@@H](O)[C@H](O)[C@@](C)(CO)C5CC[C@]43C)C2[C@@H]1O` (stereo not given in full): the Potency result in test [1] and in test [2] was “inactive” throughout.
Take `C=C1[C@@H]2CC[C@@H]3[C@@](CCC4C(C(=O)O)(C(=O)O)C[C@@H](O[C@@H]5O[C@H](CO)[C@@H](O)[C@H](O)[C@H]5OC(=O)CC(C)C)C[C@]43C)(C2)[C@H]1O` (stereo not given in full): the Potency result in test [1] and in test [2] was “inactive” each time.
For the molecule `OC[C@H]1O[C@@H](Oc2cc(O)c3c(c2)O[C@@H](c2ccc(O)cc2)[C@H](O)C3)[C@H](O)[C@@H](O)[C@@H]1O`, the Potency entry in test [1] and in test [2] was “inactive” throughout.
On to `CCn1cc(NC(=S)Nc2cc(Cl)ccc2OC)c(C(N)=O)n1`, for which the Potency result in test [1] and in test [2] was “inactive” throughout.
With `O=C(NCC(O)CO)c1ccncc1Nc1ccc(I)cc1F` (stereo not given), the Potency result in test [1] and in test [2] was “inactive” each time.
Regarding `C[C@@H]1O[C@@H](O[C@H]2[C@H](O[C@H]3[C@H](O[C@H]4CC[C@@]5(C)C(CC[C@]6(C)C5CC=C5[C@@H]7CC(C)(C)CC[C@]7(C(=O)O[C@@H]7O[C@H](CO)[C@@H](O[C@@H]8O[C@@H](C)[C@H](O)[C@@H](O)[C@H]8O)[C@H](O)[C@H]7O)CC[C@]56C)C4(C)C)OC[C@H](O)[C@@H]3O)O[C@H](CO)[C@@H](O)[C@@H]2O)[C@H](O)[C@H](O)[C@H]1O` (stereo not given in full), the outcome in test [1] and in test [2] was “inactive [at 9.29 µM]” each time.
Regarding `CCC(O)C(C)C1CCC(C(C)C(=O)O)O1` (stereo not given), the Potency entry in test [1] and in test [2] was “inactive” in each case.
`O=C(O)c1cn(C2CC2)c2cc(N3C[C@@H]4C[C@H]3CN4)c(F)cc2c1=O`: the Potency result in test [1] and in test [2] was “inactive” throughout.
As for `CC(=O)OC1CC2C3(C)CCC(OC(=O)CC(=O)O)C(C)(C)C3CCC2(C)C2(C)CCC(C3(C)CCC(=O)O3)C12` (stereo not given), the Potency result in test [1] and in test [2] was “inactive” each time.
